# In PubChem BioAssay (NCI):
# About 79,000 compounds went through this panel and 15% of them were active in at least one assay; those are over-represented in the sample as a whole. A number with no mark means an inactive call. Active and inactive are the calls of the source. No stated cut-off is given here; in the data, active means growth inhibition above about 70%; inactive means the rest. Where a SMILES comes first, the peptide text is derived from it. The star is where a group is joined. Cbz = O=C(OCc1ccccc1)*
# Tests used:
# [1] = NCI Yeast Anticancer Drug Screen. Data for the rad50 strain (AID 155);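 further: 0% = growth of vehicle-only cultures of the same strain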; conditions: S. cerevisiae rad50 strain growth inhibition; at 50.0 µM; hits give high values
# In short: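 Yeast carrying a defined DNA repair defect were exposed to test compounds, and growth was compared with vehicle-treated controls to give percent inhibition.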
# [2] = NCI Yeast Anticancer Drug Screen. Data for the mec2-1 strain (AID 157); conditions: S. cerevisiae mec2-1 strain, at 50.0 µM, hits give high values
# In short: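 Cells of the genetically defined mec2-1 yeast strain are incubated with test compound. Inhibition of growth is calculated against vehicle-treated controls.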
# [3] = NCI Yeast Anticancer Drug Screen. Data for the sgs1 mgt1 strain (AID 161);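 further: 0% = growth of cultures given vehicle only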; conditions: S. cerevisiae sgs1 mgt1 strain, at 50.0 µM, hits give high values
# In short: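 Test agents were incubated with a DNA-repair-mutant yeast strain. Growth was then read and compared against vehicle-treated controls.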
# [4] = NCI Yeast Anticancer Drug Screen. Data for the cln2 rad14 strain (AID 165);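 further: 0% = growth equal to vehicle treated cultures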; conditions: S. cerevisiae cln2 rad14 strain, at 50.0 µM, hits give high values
# In short: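 The screen exposed genetically defined yeast (cln2 rad14) to test compounds and scored growth inhibition relative to vehicle-treated controls.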
# [5] = NCI Yeast Anticancer Drug Screen. Data for the bub3 strain (AID 167); conditions: S. cerevisiae bub3 mutant strain, at 50.0 µM, hits give high values
# In short: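 Compounds were applied to a genetically altered yeast strain carrying a cell-cycle control defect. Growth inhibition was scored against vehicle-treated controls.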
# [6] = NCI Yeast Anticancer Drug Screen. Data for the mlh1 rad18 strain (AID 175); conditions: S. cerevisiae mlh1 rad18 strain growth inhibition; at 50.0 µM; hits give high values
# In short: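 Compound-treated yeast growth, normalised to vehicle controls. Strain bears defined DNA repair mutations.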
Structure (SMILES),growth inhibition [1],growth inhibition [2],growth inhibition [3],growth inhibition [4],growth inhibition [5],growth inhibition [6]
COC1=CC(=O)C(CC=C(C)C)=CC1=O,5.65%,-9.9%,-1.2%,-62.4%,-8.9%,-3.2%
Cn1c(=O)c2c(nc(OC3CCCCC3)n2C)n(C)c1=O,14.1%,-1.3%,29.4%,26.1%,57.5%,-2.95%
CN(C)CCNC1=CC(=O)c2nc3ccccc3c3ccnc1c23,37%,14.2%,26.8%,27.9%,33.6%,27.4%
COc1ccc(C2OC3=Nc4cc(C)c(C)cc4NC3C2=O)cc1OC (configuration not stated),15.7%,-6.75%,-6.15%,-1.9%,-23.4%,1.9%
COC(=O)C(CO)NC(=O)C(CO)NC(=O)OCc1ccccc1 (stereo not drawn) (Cbz-Ser-Ser-OMe; configuration not given here),-9.8%,3.7%,-0.25%,7.4%,-10%,-16.4%
Cc1ccc(S(=O)(=O)OC(c2ccc(Cl)cc2Cl)C2OC(=O)c3ccccc32)cc1 (configuration not stated),23.3%,-12.4%,16.9%,24.7%,15%,21.4%
O=c1c2c(-c3ccccc3)c3ccccc3nc2cnn1-c1ccccc1,-18.4%,-11%,-18.4%,-18.4%,-24.9%,-14.2%
Cc1ccc(Cc2cc(=O)[nH]c(=S)[nH]2)cc1,-1.05%,4.05%,-6.15%,-26.9%,-11.6%,-3.35%
Cc1nc2c(=O)[nH]c(=O)[nH]c2[nH]c1=O,-20.4%,-12.2%,-24.6%,-50.5%,2.55%,-16.4%
Cc1cc(C)n(-c2ccc([N+](=O)[O-])cn2)n1,4.55%,12%,-1.3%,-8.2%,9.85%,5.25%
COC(=O)c1cc(CN(C)C)c(O)c(CN(C)C)c1,-20.3%,-10.8%,-34%,-3.7%,2%,-29%
CC(C(OC(=O)C1c2ccccc2-c2ccccc21)c1ccccc1)N(C)C (configuration not stated),99.5% (active),75.8% (active),99.5% (active),91.4% (active),99.4% (active),99.2% (active)
Cc1noc2c1C(=O)CCC2,-3.3%,-5.45%,17.8%,11.2%,21.2%,7.05%
N#C/C(=C\c1cccc(Br)c1)c1nc2ccccc2c(=O)[nH]1,5.75%,4.4%,0.2%,1.55%,-14.4%,-35.4%
CC(O)CNC(=O)C(C)O (configuration not stated),11.8%,-27.6%,-25.8%,-5.45%,8.25%,7.6%
COC(=O)OC/C=C\COC(=O)OC,5.8%,-4.05%,-13.6%,-11.4%,4.55%,13.6%
CC(=O)NCCO,-12.7%,-22.8%,-12.7%,-19.4%,3.9%,7.25%
COc1cccc(NC(=O)CC(=O)N2N=C(n3ccc4ccccc43)CC2c2ccccc2)c1 (configuration not stated),-36.3%,-11.4%,-6%,11.1%,-3.1%,-16.6%
O=[N+]([O-])c1ccccc1N=NNc1ccccc1[N+](=O)[O-],9.65%,-4%,1.9%,-26.6%,3.1%,3%

Structure (SMILES),growth inhibition [1],growth inhibition [2],growth inhibition [3],growth inhibition [4],growth inhibition [5],growth inhibition [6]
CCOC(=O)Nc1nc2cc(C(=O)OC)n(C)c2s1,19.4%,23.6%,25.7%,11.1%,7.4%,18.9%
CCC(C)CC(O)CC(C)C (configuration not stated),13.9%,8.85%,1.2%,12.7%,2.65%,13%
O/N=C/c1ccc(Cc2ccccc2)o1,15.7%,19.6%,11.2%,-18.8%,-11.3%,25.9%
COc1cccc(C2ON=C(c3ccccc3)N2C23CC4CC(CC(C4)C2)C3)c1 (configuration not stated),8.5%,-3.4%,-34.2%,-6.7%,10.1%,14.9%
COc1cc2c(cc1OC)C(=O)N(c1ccc(O)cc1)C2=O,-8.25%,-17.6%,-7.8%,20.8%,12.3%,3.9%
CC(=O)OCC1OC(Nc2[nH]c(=O)n(C)c(=O)c2-c2csc(N)n2)C(OC(C)=O)C(OC(C)=O)C1OC(C)=O (configuration not stated),-12.8%,-25.6%,-32.9%,27.4%,-8.9%,-8.6%
CN(C)CCC(c1ccccc1)C(CO)c1ccccc1 (configuration not stated),-24.6%,8.75%,9.9%,7.65%,-2.1%,12.7%
N#CCCc1nc(N)nc(N)n1,-19.7%,-3.7%,-26.9%,-60.3%,-17.7%,5.85%
CCOC(=O)C(C)(C(=O)OCC)n1cnc2c1c(=O)n(C)c(=O)n2C,8.05%,-7.6%,-12.6%,9.8%,10.8%,4.8%
CC#Cc1c(O)c2c(c(O)c1C#CC)C(=O)c1ccccc1C2=O,-1.3%,-30%,-25.4%,-8.95%,-3%,-29.8%
O=C1CCC(N2C(=O)C3CCCCC3C2=O)C(=O)N1 (configuration not stated),-0.2%,12.3%,18.9%,1.7%,8.5%,-14.5%
CCCCCCCCNCC(=O)O,-20%,-21.6%,-5.35%,3.05%,-13.1%,-12.9%
COc1cc(C=O)ccc1OC(=O)Nc1cccc(C(C)=O)c1,4.7%,23.6%,15.9%,7.65%,18.9%,-18.6%
CCOCCOC(=O)C1CCC(=O)N1CN(C(C)=O)c1cc(OC)ccc1OC (configuration not stated),-17.9%,-3.6%,-30.9%,6.1%,-0.5%,-39.5%
O=C1CCC2c3ccccc3NCN12 (configuration not stated),7.05%,7.75%,-35.6%,22.4%,-15.2%,-31.8%
CCC(Oc1ccc(Cl)cc1Cl)C(=O)O (configuration not stated),-4.4%,-9.8%,-8.65%,-8.25%,-10.2%,-1.75%
CCCc1nc2ccc(C)cc2[nH]1,8.4%,-9%,-18.2%,-11.3%,-1.5%,7.9%
CC12CC3CC/C(=N\O)C(C1)C3(N1CCOCC1)C/C2=N/O (configuration not stated),-22.2%,-16.7%,-10.2%,0.3%,-14.8%,8.8%
